Reference: PubChem BioAssay AID1626 (SRMLSC, 2009)
The whole screen tested about 220,000 compounds, of which about 2,000 (0.91%) were called active. Another 2% or so got no clear call; they are omitted. Cut-off read from the data, not from the text of the source: inconclusive = inhibition above about 80% without an active follow-up result; inactive = below that; test concentration not stated here. The list is a sample of the results. Potency and affinity values are given separately.

Experiment: M. tuberculosis H37Rv growth inhibitors, H37Rv strain (AID 1626);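 note: bacteria incubated seven days before Alamar blue readout; 0% = bacteria only wells and 100% = bacteria with antibiotic wells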
Details: active compounds read high, concentration not given here

SMILES | inhibition
O=C(O)c1ccc(-c2nc(-c3ccc(Cl)c(Cl)c3)cs2)cc1 | 8.4% (inactive)
CNC(=O)c1csc(-c2ccc(C)cc2)n1 | -5.14% (inactive)
CNC(=O)c1csc(-c2ccncc2)n1 | -3.82% (inactive)
O=C(O)c1ccc(-c2nc(-c3ccccc3)cs2)cc1 | -1.73% (inactive)
CC(C)OCCCNS(=O)(=O)c1ccc2c(c1)OCCO2 | 2.36% (inactive)
CN(C(=O)CO/N=C/c1ccc(OC(F)F)cc1)C1CCS(=O)(=O)C1 (stereo not given) | 8.36% (inactive)
CCOc1ccc(-c2cc(CCCC(=O)NCCC(C)C)no2)cc1 | -2.14% (inactive)
CCOc1ccc(-c2cc(CCCC(=O)Nc3cc(OC)ccc3OC)no2)cc1 | 9.58% (inactive)
CCOc1ccc(-c2cc(CCCC(=O)NCCCOC)no2)cc1 | 4.11% (inactive)
CCOc1ccc(-c2cc(CCCC(=O)NCCc3ccccc3)no2)cc1 | 4.69% (inactive)
C=CCNc1nc(-c2ccccn2)nnc1-c1ccccc1 | 37% (inactive)
CN(C)c1nc(-c2ccccn2)nnc1-c1ccccc1 | 68% (inactive)
Cc1ccn(C(=O)c2cc3c(C)nn(-c4ccccc4)c3s2)n1 | 10.1% (inactive)
CC(C)(O)C(=O)NNC(=S)Nc1ccc(F)c(Cl)c1 | 14.7% (inactive)
Cc1ccc(N2C(=O)C(CN3CCCC3)C2c2ccccc2)cc1 (stereo not given) | 27.1% (inactive)
O=C(O)C1CC(=O)N(c2ccc3c(c2)OCCO3)C1 (stereo not given) | 5.06% (inactive)
COc1ccc(N2C(=O)C3CCCN3C2c2ccccc2F)cc1 (stereo not given) | -5.95% (inactive)
O=C1c2ccccc2NC(c2ccc3c(c2)OCCO3)N1c1ccc2c(c1)OCCO2 (stereo not given) | -7.93% (inactive)
COC(=O)C1=C(SC)N(c2ccc(OC)cc2)C(c2ccccc2)CC1=O (stereo not given) | -3.65% (inactive)
Cc1ccc(N2C(=O)C(CN(C)C)C2c2ccccc2)cc1 (stereo not given) | -4.35% (inactive)

SMILES | inhibition
O=C(NN1CCOCC1)c1cc(-c2ccc(Br)cc2)nc2ccccc12 | 7.15% (inactive)
CC(=O)NCCC(=O)Nc1ccc(F)cc1C | -1.47% (inactive)
Cc1nn(-c2cccc([N+](=O)[O-])c2)c(N)c1-c1ccccc1 | 7.18% (inactive)
COCCNc1nc(-c2ccc(OC)cc2)c(-c2ccc(OC)cc2)s1 | 15.7% (inactive)
Cc1csc(Cn2c(CN(C)C)nc3ccccc3c2=O)n1 | 5.39% (inactive)
COc1cc([N+](=O)[O-])cc(CN2CCCCC2)c1O | 2.21% (inactive)
O=C(CN1CCc2ccccc2C1)NC1CCCC1 | -13.6% (inactive)
CCC(=O)N(Cc1c(C)nn(-c2ccccc2)c1Cl)c1ccc(Cl)cc1 | 8.67% (inactive)
CC(=O)N(Cc1c(C)nn(-c2ccccc2)c1Cl)c1ccc(Cl)cc1 | -13.6% (inactive)
CCn1cc(C(=O)OCC(=O)c2ccc(Cl)cc2)c(=O)c2ccc(C)nc21 | -8.38% (inactive)
O=C1CC(c2ccc(F)cc2)Sc2nc(C34CC5CC(CC(C5)C3)C4)nn21 (stereo not given) | 5.92% (inactive)
Cc1ccc(SCn2nnc3ccccc3c2=O)c(C)c1 | -6.38% (inactive)
COc1ccc2nc(/C=N/NC(=O)[C@@H]3CCCN3C(=O)OC(C)(C)C)ccc2c1 | -1.11% (inactive)
O=C(NCc1nnc2n1CCCCC2)c1ccc(Cl)cc1Cl | -8.85% (inactive)
O=C(COc1ccccc1)Nc1nnc(-c2ccccc2)o1 | 12.6% (inactive)
CC(=O)Nc1ccc2c(c1)CCCC2 | 0.76% (inactive)
Clc1ccc(-c2nnc(NC3=NCCCCC3)o2)cc1 | -12.1% (inactive)
O=C(COc1ccc(Cl)cc1)Nc1nnc(-c2ccco2)o1 | 0.85% (inactive)
CC(=O)Nc1cccc(-c2nnc(-c3ccccc3)o2)c1 | -12.3% (inactive)
CCN(CC)S(=O)(=O)c1ccc(N=N/C(C(C)=O)=C(/C)O)cc1 | -10.5% (inactive)

SMILES | inhibition
Cc1c(C#N)c(N=CN(C)C)c(C(=O)c2ccc(Br)cc2)n1-c1ccc(Cl)cc1 | 1.78% (inactive)
CCn1c(C)nc2cc(S(=O)(=O)N3CCCCC3)ccc21 | -10.8% (inactive)
CC(=O)O[C@@H]1[C@H]2[C@@H](C[C@@H](C)[C@@H]3C=CC(=O)[C@@]13C)OC(=O)[C@@H]2C | -0.99% (inactive)
CC(=O)O[C@@H]1[C@H]2[C@@H](C[C@@H](C)[C@@H]3CCC(=O)[C@@]13C)OC(=O)[C@@H]2C | -3.15% (inactive)
C=C1C(=O)O[C@H]2[C@H]1[C@H](OC(=O)CC(=O)O[C@@H]1C[C@@H](C)[C@@H]3C=CC(=O)[C@@]3(C)[C@H]3OC(=O)C(=C)[C@H]13)C[C@@H](C)[C@H]1C=CC(=O)[C@]12C | -7.78% (inactive)
C[C@@H]1C[C@@H]2OC(=O)[C@]3(C)[C@H]2[C@@H](OC3(C)O)[C@]2(C)C(=O)C=C[C@H]12 (stereo not given in full) | -4.34% (inactive)
C=C1C(=O)O[C@@H]2C[C@@H](C)[C@H]3C=CC(=O)[C@]3(O)C[C@@H]12 | -7.5% (inactive)
COc1ccc(NC(=O)CCc2nc3ccccc3[nH]2)cc1 | -2.77% (inactive)
CC(C)c1nc2c([nH]1)c(=O)n(C)c(=O)n2C | -8.57% (inactive)
CCCc1cc(C(=O)Nc2ccc(C(C)=O)cc2)no1 | 79.7% (inactive)
CC(C)c1cc(C(=O)Nc2cc(Br)ccc2O)no1 | 43.5% (inactive)
Cc1cc(C(=O)Nc2c(F)cc(F)cc2Br)no1 | 16.4% (inactive)
O=C(Nc1c(F)cc(F)cc1Br)c1cc(-c2ccc(O)cc2)on1 | 73.7% (inactive)
CC(C)Cc1cc(C(=O)Nc2ccc(Br)cc2)no1 | 68.8% (inactive)
CCCc1cc(C(=O)Nc2cc(Br)ccc2O)no1 | 78.3% (inactive)
CCOC(=O)C1CCCN(C(=O)c2cccc(NC(=O)C(CC)CC)c2)C1 (stereo not given) | -1.45% (inactive)
CCCCCOc1ccc(C)cc1CN(CCCl)CCCl | 5.72% (inactive)
CCOC(=O)CNc1c(N2CCN(c3ccccn3)CC2)c(=O)c1=O | 0.74% (inactive)
COCCn1c(C)cc(C(=O)COC(=O)c2ccc3c(c2)NC(=O)CS3)c1C | 3.82% (inactive)
N#C/C(=C\c1cn[nH]c1-c1ccc(Cl)cc1)C(=O)NC1CC1 | 9.87% (inactive)
